Pf growth 48h: Primary qHTS for delayed death inhibitors of the malarial parasite plastid, 48 hour incubation. P. falciparum luciferase growth in erythrocytes, 48 h. Potency, µM (titrated, usually from 28.7 µM), hits mostly inhibitors. 310,000 compounds, 5.9% hits. AID 504832, 2011; active = well fitted inhibition curve with a large enough effect; inconclusive = small, poorly fitted or top-dose-only effect, or another doubt; inactive = no such curve, though single readings can be large or run the other way
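Luminescence readout; reporter = integrated firefly luciferase in P. falciparum. RBC culture at 2% hematocrit, 0.1% parasitemia final, 37 C/5% CO2; decreased signal taken as growth inhibition.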
SARS PLpro yeast: qHTS of Yeast-based Assay for SARS-CoV PLP. S. cerevisiae expressing SARS-CoV PLpro, growth rescue. Potency, µM (series often up to 32.9 µM), most hits filed as activators. 330,000 compounds, 0.19% hits. AID 485353, 2010; note: nearly all actives have a fitted effect of over 55% in size
RE007 growth inh: qHTS Assay for Inhibitors of the HIV-1 protein Vpr; S. pombe RE007 Vpr strain, BacTiter-Glo ATP luminescence, 24 h; Potency, µM (doses to about 92.2 µM), usual class: inhibitors; 360,000 compounds, 0.21% hits; active = well fitted falling curve with a large enough effect; inconclusive = small, poorly fitted or top-dose-only effect; inactive = no such curve, though single readings can be large or run the other way; note: nearly all actives have a fitted effect of over 50% in size
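Fission yeast RE007 carrying one integrated HIV-1 vpr copy, seeded at OD 0.01 in PMG+AL medium with 23 nL pinned compound. Grown 24 h at 30 degrees; viability read by BacTiter-Glo luminescence after 5 min.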
Pf growth 96h: Primary qHTS for delayed death inhibitors of the malarial parasite plastid, 96 hour incubation; P. falciparum luciferase reporter growth, 96 h; Potency, µM (doses to about 28.7 µM), usual class: inhibitors; 320,000 compounds, 6.9% hits; AID 504834, 2011; active = well fitted inhibition curve with a large enough effect; inconclusive = small, poorly fitted or top-dose-only effect, or another doubt; inactive = no such curve, though single readings can be large or run the other way
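Luminescence readout: decreased luciferase signal marks inhibited growth of reporter-expressing P. falciparum in infected red cells (2% hematocrit, 0.05% parasitemia final), exposed to compound two generations (96 h, 37 C, 5% CO2).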
NS1 function inh: qHTS Assay for Inhibitors of Influenza NS1 Protein Function; Potency, µM (titrated, usually from 46.1 µM); 270,000 compounds, 0.4% hits; AID 2326, 2010; note: actives are rising curves; nearly all actives have a fitted effect of over 50% in size
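Read-out: OD600 growth recovery of NS1-expressing budding yeast. Cells grown overnight at 30C in -URA glucose medium, washed, resuspended and diluted 1:100 in 2% galactose assay medium, pH 6.0. Same strain lacking NS1 served as positive control.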
Large screens that a line does not name were inactive. Hits are enriched below; roughly 9.5% of the tested compounds scored in any of these assays. Unless noted, calls come from the whole dose curve.

Cc1ccc(-c2noc(C3CCCN(C(=O)C4CCCCC4)C3)n2)o1 (stereo unspecified)	Pf growth 96h 1.04µM (no result: Pf growth 48h)
CC(C)C(NC(=O)c1c(F)cccc1F)C(=O)N1CCN(c2ncccn2)CC1 (stereo unspecified)	none (no result: Pf growth 48h, Pf growth 96h, NS1 function inh)
CC(C)C(NS(=O)(=O)c1cccc2nsnc12)C(=O)N1CCCCC1 (stereo unspecified)	none
CS(=O)(=O)c1nc(-c2ccccc2)cc(-c2ccccc2)c1C#N	Pf growth 48h inconclusive, Pf growth 96h 1.7µM
CCOc1ccccc1C(=O)Nc1ccccc1-c1ccccc1	Pf growth 96h 4.1µM
CC(C)(C)OC(=O)[C@H](C1N[C@@H](C(=O)O)C(C)(C)S1)N1C(=O)c2ccccc2C1=O (stereo partly specified)	none (no result: Pf growth 48h, SARS PLpro yeast, RE007 growth inh, Pf growth 96h)
CC1=C(C(=O)N(C(C)C)C(C)C)CC(CC(=O)NCCc2ccccn2)C(=O)N1Cc1ccc(F)cc1 (stereo unspecified)	none (no result: Pf growth 48h, SARS PLpro yeast, Pf growth 96h, NS1 function inh)
CCC(C)Nc1nc(-c2c[nH]c3ccccc23)cs1 (stereo unspecified)	Pf growth 48h 8.3µM, Pf growth 96h inconclusive
C[C@H](NC(=O)[C@@H]1CSC2c3ccccc3C(=O)N21)C(=O)NC1CCCCC1 (stereo partly specified)	Pf growth 96h inconclusive
CN(C)CCCN=Cc1c(O)n(Cc2ccc3c(c2)OCO3)c(=O)c2ccccc12	Pf growth 96h inconclusive (no result: RE007 growth inh, NS1 function inh)
COc1ccc(-c2cn3cccnc3n2)cc1NC(=O)C1CCCC1	Pf growth 48h inconclusive
COc1cc(C(=O)Oc2c(CN3CCOCC3)cc(Cl)c3cccnc23)cc(OC)c1OC	SARS PLpro yeast inconclusive, Pf growth 96h inconclusive (no result: Pf growth 48h)
CCc1cc(=O)oc2cc(C)cc(OC(C)C(=O)NCc3ccncc3)c12 (stereo unspecified)	Pf growth 48h inconclusive, Pf growth 96h 9.3µM
NC(=O)c1cc([N+](=O)[O-])ccc1NCCN1C(=O)c2ccccc2C1=O	none (no result: RE007 growth inh, NS1 function inh)
CC(C)(C)OC(=O)N1CCC(NC(=O)c2nc[nH]c2C(=O)NCC(=O)OCc2ccccc2)CC1	none
OCC[C@@H]1C[C@H](O)[C@@H](O)[C@@]2(OCCc3cc(Cl)ccc32)O1	none (no result: Pf growth 48h, SARS PLpro yeast, Pf growth 96h, NS1 function inh)
CC(=O)N1CCCc2cc(S(=O)(=O)N3CCCC(C(=O)Nc4cccc(C)c4)C3)ccc21 (stereo unspecified)	none
CCCCNC(=O)C1(C)CCN1C(=O)c1cc(-c2cccs2)oc1C (stereo unspecified)	none (no result: Pf growth 48h, SARS PLpro yeast, Pf growth 96h, NS1 function inh)
CCN(/C(N)=N/c1nc(C)cc(C)n1)c1ccccc1	none
CCN(CC(=O)Nc1cc(S(=O)(=O)N2CCCCC2)ccc1Cl)Cc1ccccc1	Pf growth 48h 10µM, Pf growth 96h 10µM (no result: NS1 function inh)
O=C(N1CCCC1)C12CCC3CC(CC(C3)C1)C2	Pf growth 96h 9.28µM (no result: Pf growth 48h)
CC1=C(C(=O)N(C(C)C)C(C)C)CC(CC(=O)NC(c2ccccc2)c2ccccc2)C(=O)N1Cc1ccc(F)cc1 (stereo unspecified)	none (no result: Pf growth 48h, SARS PLpro yeast, Pf growth 96h, NS1 function inh)
CC(C)CCN1CCN(Cc2ccsc2)CC1CCO (stereo unspecified)	Pf growth 96h 13µM
COc1ccc(N=C2S/C(=C\c3cc(C)n(C)c3C)C(=O)N2C)cc1	Pf growth 48h inconclusive, Pf growth 96h 9.28µM, NS1 function inh inconclusive
Cn1cc(C(=O)C(=O)N2CCc3ccccc32)c2ccccc21	none
C=CCn1c(SCc2ccc(C#N)cc2)nnc1-c1ccc(C)cc1	Pf growth 48h inconclusive, Pf growth 96h 12µM
C=CCOc1ccc(C2/C(=C(\O)c3ccc4c(c3)OCCO4)C(=O)C(=O)N2CCCN2CCOCC2)cc1 (stereo unspecified)	none
CC(C)Cn1c(N)c(C(=O)COC(=O)/C=C/c2ccccc2)c(=O)n(C)c1=O	Pf growth 48h inconclusive, Pf growth 96h 10µM (no result: NS1 function inh)
CCNC(=S)N/N=C(\C)c1cccc(C(F)(F)F)c1	SARS PLpro yeast inconclusive, Pf growth 96h 11.7µM (no result: NS1 function inh)
O=C1CNC(=O)/C1=C\N1CCN(C(c2ccccc2)c2ccccc2)CC1	Pf growth 96h 3.3µM
Cc1cc(N2CCN(C)CC2)nc2ccc(NC(=S)N3CCN(c4ccccn4)CC3)cc12	Pf growth 96h 9.3µM
CCC1=C(OC(=O)N(CC)CC)N2C(=O)OC(=NCCOC)[C@]2(Cc2ccccc2)[C@H]2C1=CC[C@H]1C(=O)N(CC(=O)OC)C(=O)[C@H]12	Pf growth 48h 9.3µM, Pf growth 96h inconclusive
CCN1CCCC1CN=Cc1c(O)n(-c2ccccc2)c(=O)c2ccccc12 (stereo unspecified)	Pf growth 48h 3.7µM

Assay outcomes as filed in PubChem BioAssay.
